# The full list was thinned out, with hits kept by preference.
# Ba CapD inh: inhibitors of Bacillus anthracis CapD enzyme. purified CapD enzyme, fluorescence intensity read-out; hits give low values. z-score (test concentration not listed). hit rate 0.23% among 140,000. AID 492967; in the data active means z-score mostly below about -2.9, no sharp cut-off; inactive means mostly above about -1.9
# * marks the source's active call; other numbers are inactive results.
SMILES,Ba CapD inh
CN1C(=O)C(=Cc2cccn2C(C)(C)C)C(=O)N(C)C1=S,0.2
O=S(=O)(c1ccccc1)n1nccc1-c1cc(-c2ccccc2)no1,-0.21
OC(c1ccccc1)c1nc2ccccc2n1Cc1ccccc1 (stereo unspecified),2.1
O=C(Cn1c(=O)n(CCc2ccccc2)c(=O)c2ccccc21)Nc1ccc(Cl)cc1,0.53
N#CC1=C(N)SC(c2cccs2)C(C#N)=C1N (stereo unspecified),-5.1*
Cc1cc(/C=C2\C(=O)NC(=S)N(c3ccccc3F)C2=O)c(C)n1-c1cc(C(=O)O)cc(C(=O)O)c1,-9.1*
C[n+]1c(/C=C/Nc2ccccc2)sc2ccccc21,-4.4*
COC(=O)/C(C#N)=C/c1ccc(C)o1,-1.4
CC(C)(C)C1(C)OC(=O)C(=Cc2ccccc2Cl)C(=O)O1 (stereo unspecified),-0.36
N#Cc1c(-c2cccs2)[nH]c(=S)[nH]c1=O,-1.2
O=C(O)CSCC(=O)Nc1ccc(-c2nc3ccccc3s2)cc1,82
O=c1[nH]c(O)c(/C=N/Nc2ccccc2)c(=O)[nH]1,-1.3
O=C(Nc1ccc([N+](=O)[O-])cc1)c1ccccc1O,-0.78
CSC(=CC(=O)c1cccc2ccccc12)SC,-1
S=c1c2c(nc3nc[nH]n13)CCC2,-5.7*
Cc1ccc2nc(SCC(=O)N(C(C)C)C(C)C)[nH]c2c1,-0.09
CCCN1C/C(=C\c2ccc(N(C)C)cc2)C(=O)/C(=C/c2ccc(N(C)C)cc2)C1,0.15
Cc1c(C)c(C2=NON3N(C(=O)/C=C/c4ccccc4)c4ccccc4N23)c(C)c(C)c1Cl,0.35
COc1cccc(/C=C2/CCC/C(=C\c3cccc(OC)c3OC)C2=O)c1OC,0.33
O=C1C=C(c2cccs2)C[C@H](c2ccccc2)[C@H]1n1cnc([N+](=O)[O-])c1,0.42
COc1cccc(NC(=S)NNc2ccccc2)c1,-1.1
Cc1nn(CCCC(=O)N2CCCCC2)c(=O)c2c1sc1ccccc12,8.5
O=C(O)c1cccc(-c2ccc(/C=C3/SC(=O)N(c4ccccc4)C3=O)o2)c1,18
CC(=O)Nc1ccc(-n2c(C)ccc2C)c(C(=O)O)c1,-4.8*
O=C1S/C(=C\c2ccc(F)cc2)C(=O)N1c1ccccc1,0.3
SMILES,Ba CapD inh
O=c1c(=NO)c(=O)c2ccccc12,-5.4*
Cc1csc(NC(=O)CSCC(=O)O)c1-c1nc2ccccc2s1,-2.4*
COc1ccc(C2Nc3ccc(Cl)cc3C(c3ccccc3)O2)cc1 (stereo unspecified),-0.22
CCC1C(=O)N=C(SCC(=O)Nc2cc(C)on2)NC1=O (stereo unspecified),0.52
CCc1ccc(N2C(=O)/C(=C/c3cccn3C(C)(C)C)C(=O)NC2=S)cc1,8.6
Cc1ccc(C)n1-c1cc(Cl)ccc1C(=O)O,-5.5*
COC(=O)Oc1cc2oc(=O)sc2cc1Cl,-0.7
CN(C)CCN1CCN(C(=O)OCCc2cccc(Cl)c2)CC1,0.035
O=C(NCCCN1CCc2ccccc2C1)NCc1ccccc1,-0.11
CC[n+]1c(/C=C/N(C)c2ccccc2)sc2ccc(OC)cc21,32
Cc1cc(C(=O)O)ccc1-c1ccc(/C=N/n2cnnc2)o1,3
CC1CC(=O)Nc2ccccc2O1 (stereo unspecified),0.31
CCOC(=O)C1=C(N)n2c(s/c(=C/c3ccccc3)c2=O)=C(C(=O)OCC)C1c1ccccc1 (stereo unspecified),0.45
Cc1cc(C(=O)O)ccc1-c1ccc(/C=C2\SC(=S)NC2=O)o1,-9.4*
CC(C(=O)Nc1ccccc1)C(=O)Nc1ccccc1,-0.065
CCOC(=O)c1c(CN2CCC(C(=O)OCC)(c3ccccc3)CC2)n(Cc2ccccc2)c2cc(Br)c(O)cc12,0.3
CCc1ccc(-n2nc3cc(C)c(NC(C)=O)cc3n2)cc1,34
Cc1cc(Br)ccc1N1C(=O)CC(=O)NC1=S,1.6
CCOC(=O)C1CCCN(c2cc(Nc3ccc4c(c3)OCO4)c3c4c(onc24)-c2ccccc2C3=O)C1 (stereo unspecified),0.28
Cc1nnc2sc3c(n2c1=O)C(=O)N(c1ccc(I)cc1)C3=O,0.09
CCOc1ccc(-c2cc(C(N)=O)on2)cc1,-0.86
CC(=O)NC(Cc1ccc2ccccc2c1)C(=O)O (stereo unspecified),0.15
Cc1cc(C)c(C=C2C(=O)OC(C)(C)OC2=O)[nH]1,-4.1
COc1cccc(N2C(=O)/C(=C/C=C/c3ccco3)C(=O)NC2=S)c1,-7.4*
CCC1=C(c2ccc(C)cc2)S(=O)(=O)NC1=NCC(=O)NC1CC1,0.88
N#C/C(=C\c1cccc(Cl)c1)c1nc(-c2cc3cc(Br)ccc3oc2=O)cs1,0.26
CCOC(=O)CCc1c(C)nc2ccc(Br)cn2c1=O,-0.21
CCCNC(=O)c1ccc(Cl)c(S(=O)(=O)Nc2ccccc2)c1,-0.41
Cn1c(=O)c2c(ncn2Cc2cccc(Br)c2)n(C)c1=O,-0.38

# High-throughput results as filed in PubChem.
